Assay results as given in the supplement of paper PMC12636033.
± gives the standard deviation of the averaged measurements. Whole data set: some 33,000 sequences, median “E-score (rank enrichment, -0.5 to 0.5)” near -0.0068, cut for the highest 2% near 0.24. The sample as a whole holds a higher share of the highest values than the screen did.

Tested on: muMax20 (Max(13-93) K31hArg/K57hArg, M65Nle)
Assay: PBM 8-mer E-score (E-score (rank enrichment, -0.5 to 0.5)); higher = stronger preferential binding
Procedure: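 Protein binding microarray (universal PBM chip covering all 10-mers in fixed probe flanks) with chemically synthesized human Max(13-93) bHLH-LZ analogs (not full-length Max) bearing noncanonical residues (hArg, Tha, Aib, Nle at 65) and aromatic Cys staples. Read-out per 8-mer (and its reverse complement): E-score (rank-based enrichment, -0.5 to 0.5) and Z-score of median probe intensity.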

Sequence	PBM 8-mer E-score
CAGGCTGG	-0.172 ± 0.05
ATTAAACC	0.164 ± 0.03
AGGGGTCG	-0.0534 ± 0.037
CTAATACC	0.0669 ± 0.08
ATAACTAC	0.2058 ± 0.0013
ACCAACAC	0.174 ± 0.0053
CAGAGTGA	0.00192 ± 0.0028
ATAAATAC	0.263 ± 0.071
CGCCGCTA	-0.204 ± 0.0029
AGCTTAAC	-0.126 ± 0.1
AACGACCA	0.0599 ± 0.047
TACATAGA	0.163 ± 0.051
CTCTCTCA	-0.0954 ± 0.052
ACGCCTCG	-0.092 ± 0.092
ATCACCTC	0.0702 ± 0.029
AGACCAGA	-0.0423 ± 0.084
TACGGCTA	-0.0274 ± 0.029
CATGTGGA	0.213 ± 0.054
CATATTAA	0.297 ± 0.012
AGAAGCAA	0.1 ± 0.028
CCGTGGCA	-0.149 ± 0.013
AAGTCACA	0.029 ± 0.056
ACACGTCG	-0.148 ± 0.048
AGGAAGTG	-0.0996 ± 0.0079
CATGCACG	0.183 ± 0.026

Sequence	PBM 8-mer E-score
CTGGGAGC	-0.247 ± 0.043
ATGCAATC	0.126 ± 0.089
GGGGCCCC	-0.138 ± 0.039
TATGTGAA	0.299 ± 0.074
AAAACCTA	0.269 ± 0.0045
CAGGATTA	0.0457 ± 0.03
GAACCTCC	-0.133 ± 0.0052
CTACCTGC	-0.0986 ± 0.014
GCTTGCAA	0.0886 ± 0.032
CATAAAAG	0.138 ± 0.11
TCATCTCA	-0.000685 ± 0.13
AATTAATA	0.271 ± 0.013
ACCGCGTC	-0.131 ± 0.011
ACCGACCA	0.0471 ± 0.002
CTGTGAGC	-0.113 ± 0.058
CATTATTA	0.242 ± 0.051
ATATAATG	0.2202 ± 0.001
GATGTTGA	-0.00209 ± 0.012
CACGCGGG	0.154 ± 0.086
GACGTGCC	-0.0314 ± 0.077
TACAAGAA	0.2 ± 0.064
ATTATTTG	0.212 ± 0.051
ATGACGCG	0.0788 ± 0.13
ATTATGTA	0.247 ± 0.0099
TATACACA	0.234 ± 0.038

Sequence	PBM 8-mer E-score
ATTGATCG	0.103 ± 0.027
AATAAATA	0.245 ± 0.06
ATGTGTAA	0.204 ± 0.046
GCCCACCA	-0.032 ± 0.095
AGGCGACA	-0.105 ± 0.11
AAGTATAC	0.259 ± 0.043
GTAGACAA	0.173 ± 0.061
ATAAAGAA	0.264 ± 0.018
CGGCCACC	-0.305 ± 0.094
CAAACATG	0.229 ± 0.044
GACATATA	0.0588 ± 0.11
CAACCGAC	0.0428 ± 0.061
ACGTGTCG	0.237 ± 0.075
ATAAAACA	0.31 ± 0.025
GACAATAC	0.21 ± 0.021
AAGACACG	0.293 ± 0.005
TACAAAAA	0.285 ± 0.024
CGCGCTCC	-0.0678 ± 0.11
AAGCACGT	0.297 ± 0.12
CCGTGACG	-0.149 ± 0.01
AGAACGAG	0.133 ± 0.061
ATCGTAAG	0.00053 ± 0.19
CCCAATTC	0.249 ± 0.0091
CGCCTATA	-0.0178 ± 0.0095
ATGTTTAG	0.222 ± 0.12

Sequence	PBM 8-mer E-score
CTAGTGCA	0.0056 ± 0.097
CCGTTTGA	-0.202 ± 0.057
CATGATAA	0.263 ± 0.034
GTACTAAA	0.108 ± 0.067
GCTCACCA	-0.15 ± 0.068
CTCTTCGA	0.0225 ± 0.082
CATGCATC	0.0441 ± 0.017
ACCCCCAA	-0.14 ± 0.0093
CAGACAGA	-0.0661 ± 0.06
TAATGGTA	0.193 ± 0.013
ATATTCAC	0.181 ± 0.12
CTATGTGA	0.0996 ± 0.088
GAGGCAAA	0.154 ± 0.077
AAGTCATT	0.131 ± 0.027
ATCGGTTA	-0.0224 ± 0.05
ATCCTGAC	-0.115 ± 0.039
CCTCGTTA	-0.00353 ± 0.0057
GAATAACC	0.0359 ± 0.041
ACCGAAAC	-0.0608 ± 0.064
TACATATA	0.238 ± 0.022
GTTAAATA	0.283 ± 0.032
ATACACAC	0.208 ± 0.053
GAGGGGCC	-0.0409 ± 0.045
AAGTATAT	0.183 ± 0.0083
ATAGTTAG	0.0831 ± 0.052

Sequence	PBM 8-mer E-score
GACCGAGC	-0.276 ± 0.069
ATAATAAG	0.247 ± 0.051
ATTAGTAA	0.246 ± 0.00033
GAGTCACC	-0.0777 ± 0.02
GGTAAGGA	-0.00502 ± 0.057
AAAAGGCC	0.294 ± 0.089
TATTATCA	0.161 ± 0.013
AACGTGGC	0.0382 ± 0.033
TCACGTAA	0.0827 ± 0.0065
GACGCCAC	-0.137 ± 0.094
CAACTATA	0.108 ± 0.0066
TCTTATAA	0.115 ± 0.051
ACCGGACT	-0.151 ± 0.13
ATACTATA	0.156 ± 0.08
AAAGCTGA	0.275 ± 0.086
GATCCAAC	-0.0916 ± 0.056
ACAGAGCC	-0.0681 ± 0.01
ATAAGGAT	0.246 ± 0.039
AGTTTATC	0.138 ± 0.08
AGCACATC	-0.0692 ± 0.013
TAGGATGA	-0.00288 ± 0.12
CATAAAAA	0.254 ± 0.044
ATAAAGCG	0.0396 ± 0.047
ATATGCCA	0.242 ± 0.062
CCGTGAGA	-0.189 ± 0.067

Sequence	PBM 8-mer E-score
ACTTTCAT	0.0117 ± 0.13
AAAAGATT	0.0851 ± 0.1
GCGTGATA	0.174 ± 0.032
CATAAATC	0.0804 ± 0.0035
AGTTTATG	0.0668 ± 0.014
GATGCACA	-0.00748 ± 0.045
GCCCCTGA	-0.179 ± 0.034
CTCTCCCA	0.00928 ± 0.07
CTACTAAG	-0.0701 ± 0.18
ACTTTCTG	-0.00396 ± 0.12
ATAGTTAA	0.261 ± 0.0096
CGCCATTA	-0.0752 ± 0.029
GCATGGTA	0.142 ± 0.082
GGGATGGA	0.0386 ± 0.042
AGGCGGAG	-0.00941 ± 0.016
ACATGTTG	0.271 ± 0.022
AATAATAG	0.263 ± 0.024
CTCTATTC	0.00532 ± 0.064
CGGGGCGA	-0.112 ± 0.037
CTAAGGTA	0.0373 ± 0.061
GTCCGATA	-0.0402 ± 0.11
GTACAAAC	0.116 ± 0.0057
AGACATAT	0.29 ± 0.014
TACACATA	0.245 ± 0.037
CAAAACTA	0.132 ± 0.15

Sequence	PBM 8-mer E-score
AATATTAC	0.281 ± 0.066
AACGTGAG	0.0485 ± 0.088
AGTAAACA	0.202 ± 0.092
AACGTGCC	-0.0196 ± 0.033
TGTGTGAA	0.183 ± 0.038
GAAGGGCA	0.156 ± 0.0064
ACATACGA	0.239 ± 0.035
ACAACATC	0.0572 ± 0.022
ACACATGG	0.271 ± 0.06
CAGCAGGG	-0.114 ± 0.086
CCGGACCC	-0.294 ± 0.09
AGCACCTG	-0.0212 ± 0.043
CACATACC	-0.0465 ± 0.058
GTCTTCCA	-0.0719 ± 0.098
ATACCAAG	0.0843 ± 0.073
CGCTTCAC	-0.106 ± 0.011
GTGTCTAA	0.0915 ± 0.069
ACATAATC	0.0995 ± 0.051
AAAACAGG	-0.0042 ± 0.15
GGCACAGA	-0.0856 ± 0.03
ATACCATA	0.298 ± 0.029
ACATGTCT	0.183 ± 0.035
